# In publication PMC5540273 (PLoS ONE, 2017):
# What was measured:
# DCAMKL3 = tested on: T1, DCAMKL3
# T1 construct: gene DCLK3
# DRAK2 = tested on: T2, DRAK2
# T2 construct: gene STK17B
# ERK2 = tested on: T3, ERK2
# T3 construct: gene MAPK1
# ERK3 = tested on: T4, ERK3
# T4 construct: gene MAPK6
# ERK4 = tested on: T5, ERK4
# T5 construct: gene MAPK4
# 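Note: kd values determined as follow-up on hits from a single-replicate KINOMEscan panel screen.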
compound,measurement,setting,value
CC[C@@H]1CO[C@H](C(=O)Nc2ccccc2)CN1c1cc(-c2ccc3c(N)n[nH]c3c2)nc(NC)n1 [GSK2376236],Kd,DCAMKL3,570 nM
CNc1nc(-c2ccc3c(N)n[nH]c3c2)cc(N2C[C@@H](C(=O)Nc3ccccc3)CC[C@H]2C)n1 [GSK2298859],Kd,DRAK2,83 nM
COc1ccc(Nc2nccc(N3CCC(NC(=O)C(C)c4ccc(Cl)cc4)CC3)n2)cc1 (stereo not drawn) [GSK1379812],Kd,DYRK1A,> 10000 nM
CNc1cc(-c2ccc3c(N)n[nH]c3c2)nc(N)n1 [GSK2224810],Kd,DYRK2,33 nM
Cn1cncc1-c1cc2c(Nc3ccc(OCc4ccccc4)cc3)ncnc2cn1 [GW281179],Kd,EGFR,10 nM
Cc1ccc(NC(=O)c2ccc(Cl)cc2)cc1-c1ccc(C(=O)Nc2ccncc2)cc1 [GSK1398467],Kd,EPHA3,> 10000 nM
Cc1ccc(-c2nc(Nc3ccncc3)c3ccccc3n2)s1 [GSK189015],Kd,EPHA5,> 10000 nM
same,Kd,ERK2,> 10000 nM
CS(=O)(=O)CCNCc1nc(-c2ccc3ncnc(Nc4ccc5c(cnn5Cc5ccccc5)c4)c3c2)cs1.Cl.Cl [GW569716],Kd,ERBB3,69 nM
same,Kd,ERBB4,8.2 nM
CS(=O)(=O)CCNCc1nc(-c2ccc3ncnc(Nc4ccc(OCc5ccccc5)c(Cl)c4)c3c2)cs1.Cl [GW582764],Kd,ERBB4,69 nM
CC(=O)c1c(C)c2cnc(Nc3ccc(N4CCNCC4)cn3)nc2n(C2CCCC2)c1=O,Kd,ERK3,> 10000 nM
CCn1c(-c2c(N)noc2C)nc2cnccc21 [SB-737856],Kd,ERK3,> 10000 nM
Cc1nccc(-c2c(-c3ccc(F)cc3)ncn2CCCN2CCOCC2)n1.Cl [SB-282975],Kd,ERK4,> 10000 nM
Cc1c(Cn2c3ccccc3n3c(=O)cc(N4CCOCC4)nc23)cccc1C(F)(F)F [GSK2306394],Kd,ERK4,> 10000 nM
